Measured values reported in PubChem BioAssay.
The source made the active and inactive calls. Unless noted, the rule behind the calls is not given here.

Assays:
[1] = A549 cell viability effects, profiling panel, calcein-AM fluorescence, 48 h, basal (AID 1162); conditions: higher = more signal; note: test concentration not given here
[2] = adipocyte viability effects, profiling panel, cell-based, 3T3-L1 adipocytes, calcein-AM fluorescence, 48 h, basal (AID 1163); conditions: 3T3-L1 adipocytes viability, higher = more signal; note: test concentration not given here
[3] = HepG2 cell viability effects, profiling panel, calcein-AM fluorescence, 48 h, basal (AID 1164); conditions: higher = more signal; note: test concentration not given here
[4] = MM1S cell viability effects, profiling panel, calcein-AM fluorescence, 48 h, basal (AID 1165); conditions: higher = more signal;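 note: viability of MM1S multiple myeloma cells under basal unstimulated conditions; test concentration not given here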
[5] = basal RPMI8226 viability, no added stimulus, profiling panel, cell-based, calcein-AM fluorescence, 48 h, PK04 Diversity Set (AID 1166); conditions: RPMI8226 myeloma viability, higher = more signal;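 note: cells grown under basal conditions without added stimulus; test concentration not given here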
[6] = basal HepG2 mitochondrial membrane potential changes, profiling panel, cell-based, JC-1 fluorescence, 24 h, 100 nL compound (AID 1167); conditions: higher = more signal; note: test concentration not given here
[7] = basal 3T3-L1 adipocyte mitochondrial potential changes, profiling panel, cell-based, JC-1 fluorescence, 3T3-L1 adipocytes, 24 h, 100 nL compound (AID 1168); conditions: JC-1 mitochondrial fluorescence, higher = more signal, called active from +8 up or from −8 down; note: test concentration not given here
[8] = basal RPMI8226 mitochondrial membrane potential changes, profiling panel, cell-based, JC-1 fluorescence, 24 h, 100 nL compound (AID 1169); conditions: RPMI8226 myeloma, JC-1 mitochondrial potential fluorescence, higher = more signal; note: test concentration not given here
[9] = basal MM1S mitochondrial membrane potential changes, profiling panel, cell-based, JC-1 fluorescence, 24 h, 100 nL compound (AID 1170); conditions: higher = more signal; note: test concentration not given here
[10] = A549 lung cancer cell viability effects, profiling panel, resazurin fluorescence, 24 h, PK04 Diversity Set (AID 1171); conditions: higher = more signal, called active from +8 up or from −8 down; note: test concentration not given here
[11] = HepG2 liver cancer cell viability effects, profiling panel, resazurin fluorescence, 24 h, PK04 Diversity Set (AID 1172); conditions: higher = more signal; note: test concentration not given here
[12] = basal S. cerevisiae growth modulation, no modifier, primary screen, OD600, strain BY4716, 24 h, basal condition (AID 1173); conditions: OD600, 24 h, higher = more signal, called active from +8 up or from −8 down
[13] = MM1S myeloma cell viability, profiling panel, resazurin fluorescence, basal, 24 h, PK04 Diversity Set (AID 1174); conditions: higher = more signal, called active from +8 up or from −8 down;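 note: MM1S multiple myeloma cell line; test concentration not given here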
[14] = target: Dihydroorotate dehydrogenase (quinone), mitochondrial (Plasmodium falciparum (isolate 3D7)) (UniProt Q08210); assay: PfDHODH enzyme inhibitors, primary screen, biochemical, C-terminal His tag, absorbance 600 nm (AID 1175); conditions: DCIP absorbance 600 nm, higher = more signal, called active from +8 up or from −8 down;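 note: recombinant parasite enzyme with a five histidine tag at its C terminus; test concentration not given here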
Sequence of Dihydroorotate dehydrogenase (quinone), mitochondrial (Plasmodium falciparum (isolate 3D7)) (Q08210 whole entry, looked up): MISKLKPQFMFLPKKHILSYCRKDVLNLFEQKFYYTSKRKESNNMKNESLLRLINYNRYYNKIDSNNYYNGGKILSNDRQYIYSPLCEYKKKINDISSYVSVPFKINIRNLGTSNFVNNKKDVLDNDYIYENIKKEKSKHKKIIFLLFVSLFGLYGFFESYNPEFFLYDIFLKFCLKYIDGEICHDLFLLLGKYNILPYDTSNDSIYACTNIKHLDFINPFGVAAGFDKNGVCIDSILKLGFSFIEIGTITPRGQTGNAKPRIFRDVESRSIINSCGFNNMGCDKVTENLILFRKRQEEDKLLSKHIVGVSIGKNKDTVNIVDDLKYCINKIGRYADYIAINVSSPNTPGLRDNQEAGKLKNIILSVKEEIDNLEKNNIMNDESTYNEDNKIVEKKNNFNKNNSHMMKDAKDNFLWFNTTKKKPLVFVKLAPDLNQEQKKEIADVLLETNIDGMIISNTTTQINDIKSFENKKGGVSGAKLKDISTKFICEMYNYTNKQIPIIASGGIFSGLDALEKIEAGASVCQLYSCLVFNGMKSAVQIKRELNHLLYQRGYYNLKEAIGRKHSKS

[15] = P. aeruginosa biofilm formation inhibitors, primary screen, strain PAO1, LB-PBS medium, absorbance 600 nm (AID 1176); note: test concentration not given here; conditions: P. aeruginosa PAO1 growth/biofilm, A600, 12 h; higher = more signal
[16] = S. cerevisiae RM11-1a growth modifiers, primary screen, strain RM11-1a, OD600, basal, 24 h (AID 1177); conditions: OD600, 24 h, higher = more signal, called active from +8 up or from −8 down;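 note: cultures grown under basal conditions with no added stressor; test concentration not given here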
[17] = E. coli acrAB mutant growth effects, primary screen, E. coli filamentation inducers, strain DRC39, OD650, 24 h (AID 1178); conditions: higher = more signal, called active from +8 up or from −8 down;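 note: growth measured as culture turbidity by optical density at 650 nm; test concentration not given here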
[18] = E. coli acrAB mutant growth effects, primary screen, E. coli filamentation inducers, strain DRC39, OD650, 48 h (AID 1179);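 note: screen aims at cell division blockers that make cells filament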; conditions: E. coli DRC39 delta-acrAB growth, higher = more signal, called active from +8 up or from −8 down
[19] = RPMI8226 myeloma cell viability, profiling panel, resazurin fluorescence, basal, 24 h, PK04 Diversity Set (AID 1180); conditions: higher = more signal;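 note: RPMI8826 multiple myeloma cell line at 5000 cells per well; test concentration not given here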
[20] = target: E3 ubiquitin-protein ligase XIAP (Homo sapiens) (UniProt P98170); assay: XIAP binders, primary screen, biophysical, small-molecule microarray, fluorescence 635 nm (AID 1181); conditions: small-molecule microarray binding, higher = more signal;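 note: score merges 667 nm emission and signal to noise over triplicate slides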
Sequence of E3 ubiquitin-protein ligase XIAP (Homo sapiens) (P98170 whole entry, looked up): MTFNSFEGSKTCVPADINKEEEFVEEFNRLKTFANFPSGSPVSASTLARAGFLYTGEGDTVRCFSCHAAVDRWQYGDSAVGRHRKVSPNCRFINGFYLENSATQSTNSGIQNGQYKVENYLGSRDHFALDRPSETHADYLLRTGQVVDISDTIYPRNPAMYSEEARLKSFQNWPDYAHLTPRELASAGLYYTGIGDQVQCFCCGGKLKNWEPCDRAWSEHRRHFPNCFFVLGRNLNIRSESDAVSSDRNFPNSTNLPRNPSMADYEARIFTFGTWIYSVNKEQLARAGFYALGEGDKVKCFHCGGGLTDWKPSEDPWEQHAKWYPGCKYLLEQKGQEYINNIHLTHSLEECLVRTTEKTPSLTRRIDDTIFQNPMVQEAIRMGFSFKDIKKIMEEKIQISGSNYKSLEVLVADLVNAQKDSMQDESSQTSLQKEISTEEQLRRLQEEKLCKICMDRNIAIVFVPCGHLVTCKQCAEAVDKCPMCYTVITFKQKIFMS

SMILES | z-score [1] | z-score [2] | z-score [3] | z-score [4] | z-score [5] | z-score [6] | z-score [7] | z-score [8] | z-score [9] | z-score [10] | z-score [11] | z-score [12] | z-score [13] | composite z-score [14] | z-score [15] | z-score [16] | z-score [17] | z-score [18] | z-score [19] | composite z-score [20]
O=C1[C@H]2[C@H]3[C@H](O)[C@H](O)CC(=NOC[C@@H](O)COCc4ccco4)[C@H]3CC[C@H]2C(=O)N1c1ccc(F)cc1F | 1.1 | 1.06 | -0.0367 | 0.621 | -0.478 | 0.501 | -0.162 (inactive) | -0.117 | -1.68 | 0.224 (inactive) | 0.474 | -1.89 (inactive) | 0.988 (inactive) | -2.54 (inactive) | 1.18 (inactive) | -3.71 (inactive) | -0.311 (inactive) | -1.22 (inactive) | -0.374 | -0.446
COC(=O)[C@@H]1CC[C@H](C)[C@@H](c2ccc(C)cc2)N1C(=O)c1ccc(C=NO[C@H](C)c2cn([C@H](CO)Cc3ccccc3)nn2)cc1 | 0.354 | 0.747 | -1.31 | 0.005 | -2.98 | -0.701 | -1.55 (inactive) | -0.041 | 0.697 | -0.0166 (inactive) | -1.32 | 0.0789 (inactive) | 0.534 (inactive) | 0.271 (inactive) | -0.598 (inactive) | 0.59 (inactive) | -1.28 (inactive) | -1.03 (inactive) | 0.641 | -0.102
CO[C@H]1COC(=O)CC=C[C@@H](C)[C@H](NS(=O)(=O)c2ccc(C)cc2)COC(=O)CCC[C@@H]1C | 0.379 | 1.15 | -0.179 | 0.339 | 0.229 | -0.3 | -0.134 (inactive) | 0.112 | -0.58 | 0.478 (inactive) | 0.703 | -0.99 (inactive) | 1.01 (inactive) | -0.242 (inactive) | -0.361 (inactive) | -0.5 (inactive) | 0.0468 (inactive) | 0.0191 (inactive) | 0.545 | 0.0797
CCCNC(=O)OC[C@H]1O[C@H](CCON=C(C)CCN2CCc3nc(CC)c(CC)cc3C2)C=C[C@@H]1Oc1ccc(OC)cc1 | -0.142 | 0.73 | -0.304 | -2.95 | -3.14 | 4.22 | -1.48 (inactive) | -0.0505 | 0.598 | -0.245 (inactive) | -1.09 | -0.139 (inactive) | -1.45 (inactive) | 0.358 (inactive) | -0.598 (inactive) | 0.02 (inactive) | -1.13 (inactive) | -1.53 (inactive) | 0.622 | -0.0559
CO[C@@H]1COC(=O)[C@@H](C)COC(=O)[C@@H](C)NC(=O)CC=C[C@@H]1C | -0.448 | 1.25 | -1.45 | -0.539 | -1.86 | 0.2 | -0.189 (inactive) | 0.0701 | -1.48 | 0.512 (inactive) | -0.373 | -0.792 (inactive) | 1.2 (inactive) | -4.92 (inactive) | -0.136 (inactive) | -1.99 (inactive) | -0.98 (inactive) | -1.13 (inactive) | 0.635 | -0.271
COC(=O)CC=C[C@@H](C)[C@H](OCc1cccc(-c2ccccc2)c1)C1CCCCC1 | 0.687 | -0.328 | -0.0634 | -1.92 | -0.771 | -0.579 | 0.57 (inactive) | -0.165 | -0.172 | 0.2 (inactive) | -0.307 | -0.0348 (inactive) | 0.45 (inactive) | -3.69 (inactive) | -0.409 (inactive) | 1.82 (inactive) | -0.933 (inactive) | -0.661 (inactive) | 0.403 | -0.267
COC(=O)[C@H](C)NC(=O)CCC1CC(OC(=O)NCCc2ccc(F)cc2)CC2(CCCC(COC(=O)NCc3cccc(C(F)(F)F)c3)O2)O1 (stereo not given in full) | -0.925 | 0.704 | -1.69 | -3.48 | -0.416 | -0.15 | -0.835 (inactive) | 0.54 | 0.533 | -0.0257 (inactive) | -0.0701 | 1.05 (inactive) | 0.045 (inactive) | -0.302 (inactive) | 0.59 (inactive) | 0.744 (inactive) | 0.696 (inactive) | 0.602 (inactive) | 0.436 | 0.103
CCN1C(=O)[C@H]2[C@H]3[C@H](O)[C@H](O)CC(=NO[C@@H](C)c4cn([C@H](CO)Cc5ccccc5)nn4)[C@@H]3CC[C@H]2C1=O | -0.293 | 0.0248 | -0.644 | -1.59 | -0.784 | -0.559 | -1.49 (inactive) | 0.695 | 0.0117 | -0.499 (inactive) | -0.817 | 0.833 (inactive) | -0.866 (inactive) | -0.642 (inactive) | 0.135 (inactive) | 0.47 (inactive) | 0.121 (inactive) | -0.336 (inactive) | -0.504 | 0.0451
